Compound activity as filed in PubChem.
This is a sample that favours compounds with a hit; in the whole collection about 15% have one here.
ALOX12 inh: ALOX12 (human) lipoxygenase inhibition. AID 1671190. purified 12hLO, xylenol orange hydroperoxide absorbance. P18054. actives 1.1% (n = 580,000). Potency, µM (titrated, usually from 108 µM), without a hit: at the highest dose activity change, negative = inhibition, most hits filed as inhibitors
Target sequence (P18054 whole entry, looked up): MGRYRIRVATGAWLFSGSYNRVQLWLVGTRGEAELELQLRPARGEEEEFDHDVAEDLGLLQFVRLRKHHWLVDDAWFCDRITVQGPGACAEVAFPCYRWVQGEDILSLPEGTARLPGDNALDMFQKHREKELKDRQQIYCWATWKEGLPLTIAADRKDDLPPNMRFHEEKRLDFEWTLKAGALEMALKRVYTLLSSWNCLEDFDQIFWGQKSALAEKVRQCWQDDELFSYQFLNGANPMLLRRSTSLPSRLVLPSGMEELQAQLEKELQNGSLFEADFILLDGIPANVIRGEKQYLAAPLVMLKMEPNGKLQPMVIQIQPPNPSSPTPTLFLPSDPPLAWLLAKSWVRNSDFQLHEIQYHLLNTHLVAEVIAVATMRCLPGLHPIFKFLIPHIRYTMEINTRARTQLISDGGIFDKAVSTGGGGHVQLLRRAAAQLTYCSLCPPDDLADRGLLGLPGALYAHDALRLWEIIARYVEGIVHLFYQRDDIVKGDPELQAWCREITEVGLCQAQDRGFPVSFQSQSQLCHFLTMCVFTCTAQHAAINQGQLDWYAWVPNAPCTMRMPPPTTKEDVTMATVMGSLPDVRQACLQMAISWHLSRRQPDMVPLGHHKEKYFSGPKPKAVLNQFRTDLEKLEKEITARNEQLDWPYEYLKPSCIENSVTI
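Hydroperoxide product was detected by ferrous iron/xylenol orange as the 573 to 405 nm absorbance ratio. Arachidonic acid at 40 uM (final) was turned over for 30 min at room temperature by 150 nM human 12hLO, pH 7.0 Hepes buffer, after 15 min compound preincubation.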
DT40 TDP1 CPT: growth inhibition of DT40 Tdp1-/-;hTDP1 cells with camptothecin (screen for TDP1 inhibitors); chicken DT40 Tdp1-/-;hTDP1 cells + 20 nM CPT, ATP luminescence, 48 h; Potency, µM (series often up to 46.2 µM), for inactives: at the top dose activity change, negative = growth inhibition, most hits filed as inhibitors; actives 12% (n = 420,000); AID 686979; note: nearly all actives have a fitted effect of over 55% in size
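Cell growth measured by CellTiter-Glo luminescence after a minimum 48 h, 37 C compound exposure with 20 nM CPT in Tdp1-knockout DT40 cells stably expressing hTDP1, seeded 400/well; qHTS titration format.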
TDP1 cell noCPT: qHTS for Inhibitors of human tyrosyl-DNA phosphodiesterase 1 (TDP1): qHTS in cells in absence of CPT | AID 686978, 2013 | actives 15% (n = 420,000) | DT40 Tdp1-/- hTDP1 cells, no CPT, ATP luminescence, 48 h | Potency, µM (top dose mostly 46.2 µM), inactives show at the top dose activity change, negative = growth inhibition, most hits filed as inhibitors; note: nearly all actives have a fitted effect of over 55% in size
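No-CPT arm: Tdp1-/-;hTDP1 DT40 cells (400/well) plus compounds, incubated ≥48 hr at 37 °C. Readout CellTiter-Glo luminescence.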
RORg inh: blocks mouse ROR gamma transcriptional activity. P51450. Potency, µM (highest dose often 53.6 µM), inactives show at the highest dose activity change, negative = inhibition, hits mostly inhibitors. actives 5.4% (n = 310,000). Drosophila S2 Gal4-RORgamma UAS-luciferase reporter, 20 h; note: nearly all actives have a fitted effect of over 60% in size
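ROR gamma transcriptional activity was tracked as Gal4-UAS luciferase output in stably transfected Drosophila Schneider cells, with compound added 1 hr before 700 uM copper sulfate induction and a 20 hr ambient-temperature incubation.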
Gal4-VP16 FLuc: counter-screen for ROR gamma inhibitors: Gal4-VP16 reporter; Drosophila S2 Gal4-VP16 UAS-luciferase, luminescence, 20 h; Potency, µM (top dose mostly 53.6 µM), for the others: at the top dose activity, negative = inhibition, usual class: inhibitors; actives 3.5% (n = 310,000); AID 2546;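 note: Gal4-VP16 expression switched on by copper sulfate through the metallothionein promoter; nearly all actives have a fitted effect of over 50% in size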
ELG1 DNA repair: inhibitors of ELG1-dependent DNA repair in HEK293T cells. HEK293T ELG1-luciferase reporter, luminescence, 16 h; DNA damage induced by 5-fluorouridine. AID 504467. actives 2.3% (n = 330,000). Potency, µM (highest dose often 46.1 µM), for inactives: at the highest dose activity change, negative = inhibition, most hits filed as inhibitors; note: nearly all actives have a fitted effect of over 55% in size
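Luminescence from the luciferase reporter, measured 30 min after ONE-Glo reagent at room temperature, was the read-out. Beforehand, 2,000 cells per well were exposed for 16 hr at 37 °C to 5-fluorouridine together with compound or vehicle.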
Active calls of the source: *; ? = inconclusive; · = no result given; [ ] = another dose, or the depositor's remark. Calls come from the whole dose curve; as a rule, active = well fitted curve in the direction sought with a large enough effect; inconclusive = small, poorly fitted or top-dose-only effect, or another doubt; inactive = no such curve, though single readings can be large; an effect the other way counts as inactive or inconclusive. % is set by controls: 0 for no effect and ±100 for the full control effect; potency is the fitted concentration of half-maximal effect.

SMILES	ALOX12 inh	DT40 TDP1 CPT	TDP1 cell noCPT	RORg inh	Gal4-VP16 FLuc	ELG1 DNA repair
OC(COc1ccc(Cl)cc1)CN1C2=NCCCN2c2ccccc21 (stereo not drawn)	0%	21µM*	21µM*	-22%	-11%	-19%
N#Cc1ccc(Oc2ccc(Cl)c(Oc3ccc(C#N)c(C#N)c3)c2)cc1C#N	31%	·	·	·	·	·
COC(=O)CCC1CCCNC1 (stereo not drawn)	-24%	·	·	·	·	·
CC(C)OC(=O)C(C(=O)C(F)(F)F)c1cc(NS(=O)(=O)c2ccc3c4c(cccc24)C(=O)N3)ccc1O (stereo not drawn)	-67%	12µM*	?	·	·	·
COc1ccc(-c2ccc(C(=O)O)cc2)cc1	-26%	·	·	·	·	·
COc1ccc(/C=C(\C#N)Sc2ccc(Br)cc2)cc1	-59%	·	·	·	·	·
COc1ccc(C(C(=O)NC2CCCCC2)n2c(=O)c(-c3cc4ccccc4[nH]3)nc3ccccc32)cc1 (stereo not drawn)	?	?	15µM*	·	·	·
CN(CCCN1CCOCC1)Cc1nc(-c2ccc(Cl)cc2)no1	5%	·	·	·	·	·
O=C(CCc1nc(-c2ccccc2F)no1)NCc1ccco1	-10%	-6%	-10%	-5%	19%	11%
CCN1CCN(Cc2cccc(Oc3ccc(Cl)cc3)c2)CC1	-43%[57.4 µM]	?	16µM*	?	3%	-10%
Cc1ccc(CNc2ncnc3ccc(-c4c(C)noc4C)cc23)o1	·	·	·	-27%	-6%	·
NNc1nnc2c3cc(F)ccc3n(Cc3ccccc3)c2n1	0%	?	18µM*	-13%	-12%	9.2µM*
Cc1ccc(/C=N/NC(=O)c2cccc(NC(=O)c3ccccc3C)c2)o1	27%	0%	-24%	-2%	17%	1%
CCN1C(=O)C2(C(C#N)=C(N)Oc3c2c(C)nn3-c2ccccc2)c2ccccc21 (stereo not drawn)	-16%	18µM*	16µM*	?	?	3%
COc1ccc(CC(=O)N2CCOC[C@H](Oc3ccc(OC)cc3)C2)cc1	43%[176 µM]	·	·	·	·	·
S=C(NCc1ccncc1)Nc1ccccc1	-11%	2%	?	18%	2%	-13%
CSc1ncccc1C(=O)NCc1ccc(C)cc1	1%	-11%	-12%	2%	-4%	17%
Cc1ccc(Cl)cc1NC(=O)C[n+]1ccc(Cc2ccc([N+](=O)[O-])cc2)cc1	?	5.8µM*	5.2µM*	-13%	-7%	?
O=C(CC1=C2CCCCC2N(Cc2ccccc2)C1=O)N1CCc2ccccc2C1 (stereo not drawn)	-8%	·	·	·	·	·
CCC1(c2cccc(Cl)c2)NC(=O)N(Cc2cc(C(=O)OC)c(C)o2)C1=O (stereo not drawn)	-17%	26µM*	18µM*	0%	11%	?
CC(C)OCCCNC(=S)NC1CCCC1	35µM*	·	·	·	·	·
Cc1ccc2c(c1)c(C(=O)N1CCC3(CCNC(=O)CC3)CC1)nn2C	36%	·	·	·	·	·
CC(C)c1nn2c(=O)cc(COC(=O)c3cccc(NC(=O)COc4ccc(F)cc4)c3)nc2s1	-22%	13µM*	21µM*	·	·	·
C=CCN(CC=C)C(=S)NC(=O)/C=C/c1ccc(C)cc1	-20%	-16%	?	6.3µM*	?	6%
CCc1cc2c(=O)c(-c3nc4ccccc4n3C)c(COCC(=O)O)oc2cc1OC(=O)C(C)(C)C	1%	-18%	-7%	4.5µM*	-24%	-11%
SMILES	ALOX12 inh	DT40 TDP1 CPT	TDP1 cell noCPT	RORg inh	Gal4-VP16 FLuc	ELG1 DNA repair
O=C(NCC1CCCO1)/C(=C/c1cn(-c2ccccc2)nc1-c1cccnc1)NC(=O)c1ccccc1 (stereo not drawn)	-18%	?	?	-1%	9%	21µM*
CC(C)(C)OC(=O)C[C@H]1C/C=C\C[C@H](CC(=O)N[C@H](CO)Cc2ccccc2)C(=O)N[C@H](Cc2ccccc2)COC1=O	-9%	23µM*	23µM*	·	·	?
O=C(NC(=S)N1CCc2ccccc21)c1ccccc1	-24%	21µM*	18µM*	0.56µM*	0.5µM*	?
O=C(Cc1ccccc1)N1CCC2(CC(c3cccnc3)=NO2)C1 (stereo not drawn)	1%[6.33 µM]	·	·	·	·	·
COC(=O)c1c(C)oc2ccc(N(C(=O)c3ccncc3)S(=O)(=O)c3ccc(Br)cc3)cc12	-25%	8.2µM*	3.7µM*	·	·	·
Cc1ccc(C)n1-c1nnc(N2CCCC(C(=O)NCc3cccc(Br)c3)C2)s1 (stereo not drawn)	-29%	?	?	·	·	·
COc1ccc(-n2nnnc2C(c2cccs2)N2CCN(C/C=C/c3ccccc3)CC2)cc1 (stereo not drawn)	?	16µM*	16µM*	·	·	·
Cn1c(SCC(=O)NCc2ccc3c(c2)OCCCO3)nnc1-c1cccs1	18%	·	·	·	·	·
CCN1CCN(c2ncnc3scc(-c4ccc(C)c(C)c4)c23)CC1	-10%	?	18µM*	-2%	25%	?
O=C1N=C(N2CCN(c3ccccc3)CC2)S/C1=C\c1ccco1	-28%	-23%	-14%	-2%	4%	?
C#CCn1c(=NC(=O)CN2C(=O)CCC2=O)sc2cccc(OC)c21	8%	-3%	?	6%	-2%	0%
OC(COc1cc(Cl)c(Cl)cc1Cl)CN1CCN(c2ncccn2)CC1 (stereo not drawn)	?	18µM*	?	14%	-9%	?
COc1ccccc1NC(=O)CCn1ccn2nc3c(c2c1=O)CCCC3	35%	·	·	·	·	·
O=[S+]1([O-])NCC2(CCN(CC3CC3)CC2)Nc2ccccc21	46%[176 µM]	·	·	·	·	·
Cc1ccc(C)c(N2CCN(C(=O)c3cnn(-c4ccccc4Cl)c3C3CCN(C(=O)OC(C)(C)C)CC3)CC2)c1	-23%	13µM*	13µM*	·	·	·
CCOC(=O)c1ccc(NS(=O)C23CC4CC(CC(C4)C2)C3)cc1 (stereo not drawn)	7.1µM*	?	-10%	-17%[0.365 µM]	·	?
O=C(c1cnn2c(C(F)(F)F)cc(-c3cccs3)nc12)N1CCCC1	-14%	?	-26%	3%	3%	-4%
CCCc1c(-c2ccc(F)cc2F)ncn1Cc1ccccc1OC	?	2.1µM*	1.5µM*	·	·	·
CCCCCC(=O)N/N=C/c1cccnc1	-9%	·	·	·	·	·
Clc1ccc(C2CC(c3cccs3)n3ncnc3N2)c(Cl)c1 (stereo not drawn)	311%	?	?	11µM*	?	0%
COc1cc(OC)c(NC2=C(c3ccc(C(F)(F)F)cc3)C(=O)c3ccccc32)cc1Cl	-32%	?	23µM*	·	·	·
